Source: PubChem BioAssay AID1159580 (chemical genetic matrix, 2015)
Several values for one entry are separate records, joined by “and”; a condition that tells them apart may be missing. Identical values can stand only once. Screen size: about 5,500 compounds; about 2,000 (36%) were called active. Not shown: some 18% with an inconclusive outcome. Cut-off read from the data, not from the text of the source: active = normalized growth mostly below about 0.91 (no sharp cut-off); inconclusive = no clear call, values can overlap the other calls; inactive = mostly above about 0.92. The list shows a part of the results.

Assay: chemical genetic growth profiling, strain panel (AID 1159580);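 note: tested at 20 µM; growth read once vehicle control cultures reached saturation at 30 °C; 1 = growth at the plate median or of vehicle wells; lower values mean less growth of the strain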
Conditions: S. cerevisiae deletion strains, growth OD

Measured: normalized growth

C1N2CN3CN1CN(C2)C3
inactive: locus YAL013W, strain DEP1, hits give low values 0.975 | locus YAL021C, strain ccr4, hits give low values 0.986 | locus YAL026C, strain drs2, hits give low values 1 | locus YAL030W, strain snc1, hits give low values 0.993 | locus YBL061C, strain skt5, hits give low values 0.991 | locus YBR009C, strain hhf1, hits give low values 1.03 | locus YBR021W, strain FUR4, hits give low values 1.06 | locus YBR023C, strain chs3, hits give low values 0.984 | locus YBR171W, strain sec66, hits give low values 0.991 | locus YBR229C, strain ROT2, hits give low values 0.949 | locus YBR231C, strain swc5, hits give low values 1 | locus YBR279W, strain paf1, hits give low values 0.985 | locus YCL011C, strain gbp2, hits give low values 0.986 | locus YCL016C, strain dcc1, hits give low values 0.961 | locus YCL029C, strain bik1, hits give low values 0.977 | locus YCL061C, strain MRC1, hits give low values 0.987 | locus YCL069W, strain vba3, hits give low values 1 | locus YCR088W, strain abp1, hits give low values 0.982 | locus YDL005C, strain med2, hits give low values 0.999 | locus YDL035C, strain GPR1, hits give low values 0.989 | locus YDL040C, strain nat1, hits give low values 0.996 | locus YDL074C, strain BRE1, hits give low values 0.972 | locus YDL101C, strain DUN1, hits give low values 0.955 | locus YDL134C, strain PPH21, hits give low values 0.983 | locus YDL185W, strain tfp1, hits give low values 0.951 | locus YDL192W, strain arf1, hits give low values 0.972 | locus YDR001C, strain nth1, hits give low values 0.994 | locus YDR069C, strain doa4, hits give low values 1.03 | locus YDR101C, strain arx1, hits give low values 0.977 | locus YDR137W, strain rgp1, hits give low values 0.985 | locus YDR150W, strain NUM1, hits give low values 0.972 | locus YDR159W, strain sac3, hits give low values 1.04 | locus YDR162C, strain NBP2, hits give low values 0.954 | locus YDR195W, strain ref2 1.01 | locus YDR297W, strain sur2, hits give low values 0.986 | locus YDR318W, strain mcm21, hits give low values 0.98 | locus YDR334W, strain swr1, hits give low values 0.974 | locus YDR335W, strain msn5, hits give low values 0.997 | locus YDR388W, hits give low values 0.976 | locus YDR392W, strain spt3, hits give low values 0.923 | locus YDR502C, strain sam2, hits give low values 0.966 | locus YEL003W, strain gim4, hits give low values 1 | locus YEL037C, strain rad23, hits give low values 0.982 | locus YEL061C, strain CIN8 (second series), hits give low values 0.978 | locus YEL061C, strain CIN8, hits give low values 0.983 | locus YER015W, strain faa2, hits give low values 0.988 | locus YER016W, strain bim1, hits give low values 0.999 | locus YER110C, hits give low values 0.975 | locus YER111C, strain swi4, hits give low values 0.978 | locus YER155C, strain BEM2 (second series), hits give low values 0.991 | locus YER155C, strain BEM2, hits give low values 0.982 | locus YER167W, strain BCK2, hits give low values 0.984 | locus YFR010W, strain ubp6, hits give low values 0.988 | locus YGL078C, strain dbp3, hits give low values 0.942 | locus YGL086W, strain mad1, hits give low values 0.991 | locus YGL167C, strain pmr1, hits give low values 0.992 | locus YGL173C, strain kem1, hits give low values 0.994 | locus YGL227W, strain vid30, hits give low values 1 | locus YGL240W, strain doc1, hits give low values 0.999 | locus YGL248W, strain PDE1, hits give low values 0.973 | locus YGL253W, strain hxk2, hits give low values 0.998 | locus YGR078C, strain PAC10, hits give low values 0.973 | locus YGR135W, strain pre9, hits give low values 0.934 | locus YGR229C, strain SMI1, hits give low values 0.966 | locus YGR252W, strain gcn5, hits give low values 1.12 | locus YHR013C, strain ard1, hits give low values 0.95 | locus YHR027C, strain rpn1, hits give low values 0.99 | locus YHR030C, strain SLT2, hits give low values 0.99 and 0.968 | locus YHR079C, strain IRE1 (second series), hits give low values 0.974 | locus YHR079C, strain IRE1, hits give low values 0.929 | locus YHR094C, strain hxt1, hits give low values 0.976 | locus YHR129C, strain ARP1, hits give low values 0.978 | locus YHR142W, strain chs7, hits give low values 0.973 | locus YHR200W, strain rpn10, hits give low values 0.975 | locus YIL066C, strain RNR3, hits give low values 0.984 | locus YIL073C, strain SPO22, hits give low values 0.895 | locus YIL125W, strain kgd1, hits give low values 0.979 | locus YIR030C, strain dcg1, hits give low values 0.976 | locus YJL092W, strain hpr5, hits give low values 0.982 | locus YJL095W, strain BCK1 (second series), hits give low values 0.986 | locus YJL095W, strain BCK1, hits give low values 0.988 and 0.948 | locus YJL115W, strain asf1, hits give low values 0.985 | locus YJL129C, strain trk1, hits give low values 0.979 | locus YJL134W, strain LCB3, hits give low values 0.98 | locus YJL154C, strain vps35, hits give low values 0.991 | locus YJL164C, strain tpk1, hits give low values 0.99 | locus YJL166W, strain qcr8, hits give low values 0.964 | locus YJL168C, strain set2, hits give low values 0.985 | locus YJL187C, strain SWE1 (second series), hits give low values 0.975 | locus YJL187C, strain SWE1, hits give low values 0.988 | locus YJR043C, strain POL32, hits give low values 0.997 | locus YJR066W, strain TOR1, hits give low values 0.987
